Inconclusive results are not listed. A call without a number means that no potency is given here. Values without a mark were called inactive. Activity calls are given as the source filed them. The call rests on the fitted dose curve; in most records, active means well fitted curve in the direction sought with a large enough effect; inconclusive means small, poorly fitted or top-dose-only effect, or another doubt; inactive means no such curve, though single readings can be large; an effect the other way counts as inactive or inconclusive.
Experiments:
[1] = system: Zika virus NS2B-NS3 protease (unlinked complex); assay: Primary screen GU Rhodamine qHTS for Zika virus inhibitors: Unlinked NS2B-NS3 protease assay (AID 1347159); further: nearly all actives have a fitted effect of over 60% in size; further: potency means the concentration at half of the fitted maximal effect
Summary of the method: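 Compounds, tested up to 114 microM, were incubated for 15 minutes with 25 nM unlinked NS2B-NS3 protease at pH 8.0. Cleavage of 1.5 microM Rhodamine110 substrate was then followed by fluorescence for 15 minutes.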

[2] = system: Zika virus NS2B-NS3 protease (linked construct); assay: Primary screen NINDS Rhodamine qHTS for Zika virus inhibitors (AID 1347160); further: nearly all actives have a fitted effect of over 55% in size; further: potency means the concentration at half of the fitted maximal effect
Summary of the method: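 Percent inhibition, normalized to uninhibited and enzyme-free controls, is fitted to a 4-parameter Hill equation. Fluorescence change comes from a 15-min cleavage of 1.5 microM bis-peptide Rhodamine110 substrate by 25 nM linked NS2B-NS3 at room temperature.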

[3] = system: Zika virus NS2B-NS3 protease; assay: Primary screen GU AMC qHTS for Zika virus inhibitors (AID 1347154); further: nearly all actives have a fitted effect of over 70% in size
Summary of the method: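 Unlinked Zika NS2B hydrophilic domain/NS3 protease domain noncovalent complex (25 nM final) in 10 mM Tris-HCl pH 8.0, 0.01% Tween 20, with AMC peptide substrate. Fluorescence (ex 340, em 450 nm) change over 15 min, room temperature; percent inhibition fitted to 4-parameter Hill equation.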

Furin (Homo sapiens) = Furin (Homo sapiens) (UniProt P09958); assay: Furin counterscreen qHTS for Zika virus inhibitors (AID 1347149);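 further: purified recombinant full-length human furin enzyme at 5 nM; fluorescence gain from furin cutting a BOC-RVRR-AMC peptide substrate over 15 min; top concentration of the series differs between compounds; nearly all actives have a fitted effect of over 70% in size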
Furin (Homo sapiens), sequence (P09958 whole entry, looked up): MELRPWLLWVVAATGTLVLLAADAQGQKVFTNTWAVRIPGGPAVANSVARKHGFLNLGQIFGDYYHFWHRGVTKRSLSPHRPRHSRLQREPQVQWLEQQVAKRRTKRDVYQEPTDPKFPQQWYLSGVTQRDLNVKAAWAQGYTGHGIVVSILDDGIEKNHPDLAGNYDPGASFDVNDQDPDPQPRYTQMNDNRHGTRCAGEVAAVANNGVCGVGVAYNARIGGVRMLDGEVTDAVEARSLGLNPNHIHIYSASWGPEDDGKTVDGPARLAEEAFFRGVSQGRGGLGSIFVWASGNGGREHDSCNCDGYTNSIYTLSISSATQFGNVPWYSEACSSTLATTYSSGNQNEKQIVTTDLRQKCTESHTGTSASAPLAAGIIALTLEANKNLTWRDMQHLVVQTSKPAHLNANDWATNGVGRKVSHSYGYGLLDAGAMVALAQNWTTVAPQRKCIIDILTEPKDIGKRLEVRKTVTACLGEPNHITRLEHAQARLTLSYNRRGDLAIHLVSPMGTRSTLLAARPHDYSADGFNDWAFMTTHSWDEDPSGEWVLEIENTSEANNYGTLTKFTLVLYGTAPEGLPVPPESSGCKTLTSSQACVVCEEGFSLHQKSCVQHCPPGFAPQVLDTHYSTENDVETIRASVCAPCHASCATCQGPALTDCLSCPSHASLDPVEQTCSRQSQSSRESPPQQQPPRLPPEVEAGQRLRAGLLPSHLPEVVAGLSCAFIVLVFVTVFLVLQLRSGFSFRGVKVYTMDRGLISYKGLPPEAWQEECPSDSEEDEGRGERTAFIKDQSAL
Summary of the method: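 Fluorogenic cleavage of BOC-RVRR-AMC (2 microM final, Km ~15 µM) was monitored (ex 340, em 450 nm) at 37C after 15 min RT preincubation of 5 nM furin with compounds in HEPES pH 7.0 buffer with CaCl2 and Triton X-100. Percent inhibition was fitted to a 4-parameter Hill curve.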

[4] = ZIKV-mCherry secondary qHTS for Zika virus inhibitors (AID 1347158); further: top concentration of the series differs between compounds
Summary of the method: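 Vero, 5,000 cells/well, o/n 37 °C; cpd pin-transferred in DMSO; ZIKV-mCherry MOI 1, 48-72 h 37 °C; 32% PFA stock fix, Hoechst; imaged 10x DAPI/mCherry; mCherry+ threshold 450 RFU; % infection.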

[5] = system: Zika virus NS2B-NS3 protease (linked); assay: 384 well plate NINDS AMC confirmatory qHTS for Zika virus inhibitors (AID 1347163); conditions: Recombinant NS2B-NS3 protease, Ac-VKTGKR-AMC fluorescence; further: potency means the concentration at half of the fitted maximal effect; nearly all actives have a fitted effect of over 50% in size
Summary of the method: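 Linked NS2B-NS3 protease (final 5 nM, 30 nM or 60 nM) was preincubated with compounds (final up to 1 mM) for ~15 minutes. Ac-VKTGKR-AMC substrate (final 30 microM) then reacted for 25 minutes at room temperature in the dark. Fluorescence (ex 355/em 460 nm) was normalized to no-enzyme and no-inhibitor controls.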

[6] = system: Zika virus NS2B-NS3 protease (unlinked complex); assay: Confirmatory screen GU AMC qHTS for Zika virus inhibitors (AID 1347153); further: nearly all actives have a fitted effect of over 70% in size
Summary of the method: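 Unlinked enzyme 25 nM, Tris pH 8.0/0.01% Tween 20; cpd 15 min RT, dark; + AMC substrate 10 µM (Km 18.3 µM); 340/450 nm read at t0 and 15 min; % inhibition → 4-param fit.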

[7] = Confirmatory screen NINDS Rhodamine qHTS for Zika virus inhibitors (AID 1347161); further: nearly all actives have a fitted effect of over 60% in size; further: potency means the concentration at half of the fitted maximal effect;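 on activity change, negative = inhibition: purified Zika NS2B-NS3 protease with linked NS2B cofactor domain and Rhodamine110 peptide substrate; series mostly up to about 110 µM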
Summary of the method: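 Single-chain NS2B-NS3 protease, 25 nM, pH 8.0; compounds preincubated 15 min. Activity: Rhodamine110 release from 1.5 microM substrate over 15 min, room temperature, data fitted to 4-parameter Hill.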

[8] = qHTS of pediatric cancer cell lines to identify multiple opportunities for drug repurposing: Primary screen for BT-12 cells (AID 1347101); further: nearly all actives have a fitted effect of over 25% in size
Summary of the method: (§1)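 Cells (500-1,000/well) rested 5 h, then received compounds for 48 h; metabolically active cells were measured by CellTiter-Glo luminescence. Final concentrations spanned up to 46 µM (MIPE, 11-point) or 0.59 nM-46 µM (NPC, 8-point) in primary screens, 11-point in follow-ups.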

[9] = qHTS of pediatric cancer cell lines to identify multiple opportunities for drug repurposing: Primary screen for Rh18 cells (AID 1347102); further: nearly all actives have a fitted effect of over 65% in size
Summary of the method: (§2)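 Cells (500-1,000/well) in growth media were settled 5 h at 37 degrees C, then given compounds for 48 h. Viability was read as CellTiter-Glo luminescence. Primary runs used MIPE at 11 points (0.78 nM-46 µM) and NPC at 8 points (0.59 nM-46 µM); follow-ups used 11 points.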

[10] = qHTS of pediatric cancer cell lines to identify multiple opportunities for drug repurposing: Primary screen for RD cells (AID 1347104); further: nearly all actives have a fitted effect of over 55% in size
Summary of the method: (§3)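 Readout: CellTiter-Glo luminescence, 48 h treatment. Controls DMSO (neutral) and bortezomib 2.3 µM final (positive). Potency and efficacy taken from primary-screen concentration-response curves.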

[11] = qHTS of pediatric cancer cell lines to identify multiple opportunities for drug repurposing: Primary screen for control Hh wild type fibroblast cells (AID 1347106);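 further: series mostly up to about 46 µM; a drop in luminescence marks cytotoxicity and a rise apparent proliferation; nearly all actives have a fitted effect of over 55% in size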
Summary of the method: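 Viability after 48 h compound treatment at 37C, 500-1,000 cells/well, read as ATP luminescence with CellTiter-Glo. Primary screens used 11-point (MIPE, 0.78 nM-46 µM) or 8-point (NPC, 0.59 nM-46 µM) final concentrations; follow-up screens used 11-point dilutions.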

[12] = qHTS of pediatric cancer cell lines to identify multiple opportunities for drug repurposing: Primary screen for Rh30 cells (AID 1347107); further: series mostly up to about 46 µM; nearly all actives have a fitted effect of over 75% in size
Summary of the method: as §2

[13] = qHTS of pediatric cancer cell lines to identify multiple opportunities for drug repurposing: Primary screen for Rh41 cells (AID 1347108);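 further: series mostly up to about 46 µM; luminescence drop marks cytotoxic hits; nearly all actives have a fitted effect of over 70% in size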
Summary of the method: as §3

[14] = Confirmatory screen GU Rhodamine qHTS for Zika virus inhibitors qHTS (AID 1347157); further: nearly all actives have a fitted effect of over 70% in size; further: potency means the concentration at half of the fitted maximal effect
Summary of the method: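 Percent inhibition derives from the 15-min fluorescence change (ex 480, em 540 nm), normalized to no-enzyme and no-inhibitor wells. Reactions contained 25 nM NS2B-NS3 complex and 1.5 microM substrate in 10 mM Tris-HCl pH 8.0.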

[15] = qHTS of pediatric cancer cell lines to identify multiple opportunities for drug repurposing: Primary screen for MG 63 (6-TG R) cells (AID 1347105); further: nearly all actives have a fitted effect of over 50% in size
Summary of the method: as §3

[16] = qHTS of pediatric cancer cell lines to identify multiple opportunities for drug repurposing: Primary screen for OHS-50 cells (AID 1347103); further: nearly all actives have a fitted effect of over 40% in size
Summary of the method: as §1

[17] = target: N-terminal Xaa-Pro-Lys N-methyltransferase 1 (Homo sapiens) (UniProt Q9BV86); assay: qHTS Assay for Inhibitors of N-terminal methyltransferase 1 (NTMT1): LOPAC validation of the NTMT1 SAHH-coupled ThioGlo3 Assay (AID 1347143); conditions: recombinant NTMT1, SAHH-coupled ThioGlo3 fluorescence
N-terminal Xaa-Pro-Lys N-methyltransferase 1 (Homo sapiens), sequence (Q9BV86 whole entry, looked up): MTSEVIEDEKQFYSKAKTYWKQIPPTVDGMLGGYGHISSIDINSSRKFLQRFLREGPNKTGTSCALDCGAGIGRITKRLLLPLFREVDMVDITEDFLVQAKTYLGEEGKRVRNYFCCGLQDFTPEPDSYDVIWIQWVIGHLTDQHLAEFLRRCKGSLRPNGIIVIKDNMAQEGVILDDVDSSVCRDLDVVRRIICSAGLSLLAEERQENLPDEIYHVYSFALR
Summary of the method: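 Fluorescence read-out (excitation 340nm, emission 450nm) of SAH-derived thiol, measured via SAHH coupling and ThioGlo3, taken immediately and after a 30 min room-temperature reaction, then normalized to the background read. Enzyme: NTMT1 at 125nM; cofactor SAM 100uM in the added reagent.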

[18] = system: Zika virus NS2B-NS3 protease (unlinked); assay: Optimization of GU AMC qHTS for Zika virus inhibitors: Unlinked NS2B-NS3 protease assay (AID 1347151); further: potency means the concentration at half of the fitted maximal effect; nearly all actives have a fitted effect of over 80% in size
Summary of the method: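 Noncovalent NS2B hydrophilic domain–NS3 protease complex (25 nM final) in 10 mM Tris-HCl pH 8.0, 0.01% Tween 20; AMC substrate, room temperature 15 min (~20% conversion); fluorescence change normalized, 4-parameter Hill fit.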

## C=C1[C@H](CO)[C@@H](O)C[C@@H]1n1cnc2c(=O)[nH]c(N)nc21
[1]
  Potency: inactive
[2]
  Potency: inactive

## CCOC(=O)C1=C(COCCN)NC(C)=C(C(=O)OC)C1c1ccccc1Cl (stereo unspecified)
[3]
  outcome: inactive

## C[C@@](Cc1ccc(O)c(O)c1)(NN)C(=O)O
[3]
  outcome: inactive

## O=C1CCC(c2ccccc2)(C2CCN(Cc3ccccc3)CC2)C(=O)N1 (stereo unspecified)
[3]
  outcome: inactive

## NC[C@H]1O[C@H](O[C@H]2[C@H](O)[C@@H](O[C@H]3O[C@H](CO)[C@@H](O)[C@H](N)[C@H]3O)[C@H](N)C[C@@H]2N)[C@H](N)C[C@@H]1O
[3]
  outcome: inactive

## Cc1cc(-c2ccc(N=Nc3ccc4c(S(=O)(=O)O)cc(S(=O)(=O)O)c(N)c4c3O)c(C)c2)ccc1N=Nc1ccc2c(S(=O)(=O)O)cc(S(=O)(=O)O)c(N)c2c1O
Furin (Homo sapiens)
  outcome: inactive
[4]
  outcome: inactive
[5]
  Potency: 5.62 µM (active)

## CO[C@H]1C[C@@H]2CC[C@@H](C)[C@@](O)(O2)C(=O)C(=O)N2CCCC[C@H]2C(=O)O[C@H]([C@H](C)C[C@@H]2CC[C@@H](OC(=O)C(C)(CO)CO)[C@H](OC)C2)CC(=O)[C@H](C)/C=C(\C)[C@@H](O)[C@@H](OC)C(=O)[C@H](C)C[C@H](C)/C=C/C=C/C=C/1C
[1]
  Potency: inactive
[2]
  Potency: inactive

## CCC(C)[C@@H](N)C(=O)O (stereo partly specified)
[3]
  outcome: inactive

## CC/C=C\C/C=C\C/C=C\CCCCCCCC(=O)O
[3]
  activity change, negative = inhibition: -0.651% [at 6.83 µM]

## CO[C@H]1C[C@H](O[C@@H]2/C(C)=C/C[C@@H]3C[C@@H](C[C@]4(CC[C@H](C)[C@@H](C5CCCCC5)O4)O3)OC(=O)[C@@H]3C=C(C)/C(=N/O)[C@H]4OC/C(=C\C=C\[C@@H]2C)[C@]43O)O[C@@H](C)[C@@H]1O
[6]
  outcome: inactive
[7]
  Potency: inactive

## COC(=O)C(CN)c1c[nH]c2ccc(OC)cc12 (stereo unspecified)
[3]
  outcome: inactive

## CC(=O)Oc1cccc2c1C(=O)c1c(OC(C)=O)cc(C(=O)O)cc1C2=O
[8]
  outcome: inactive
[9]
  outcome: inactive
[10]
  outcome: inactive
[11]
  outcome: inactive
[12]
  outcome: inactive
[13]
  outcome: inactive

## CC(C)(C)c1ccc(CN2CCN(C(c3ccccc3)c3ccc(Cl)cc3)CC2)cc1 (stereo unspecified)
[1]
  Potency: inactive
[2]
  Potency: inactive

## O=C(O)Cc1nn(Cc2ccc(Br)cc2F)c(=O)c2ccccc12
[3]
  outcome: inactive

## CC1(C)C(\C=C/C=C\C=C/C=C2/N(CCCCS(=O)(=O)O)c3ccc4ccccc4c3C2(C)C)=[N+](CCCCS(=O)(=O)[O-])c2ccc3ccccc3c21
[14]
  Potency: 3.98 µM (active)
[4]
  outcome: inactive
[7]
  Potency: 5.62 µM (active)
[5]
  Potency: 39.8 µM (active)

## Nc1ccc(N=Nc2ccccc2)c(N)n1
[8]
  outcome: inactive
[9]
  outcome: inactive
[10]
  outcome: inactive
[15]
  outcome: inactive
[11]
  outcome: inactive
[12]
  outcome: inactive
[13]
  outcome: inactive
[3]
  outcome: inactive

## C=C1CC[C@H](O)CC1=C/C=C1\CCC[C@]2(C)[C@@H]([C@H](C)/C=C/[C@H](C)C(C)C)CC[C@@H]12
[1]
  Potency: 11.2 µM (active)
[2]
  Potency: 12.6 µM (active)

## Oc1ccc(/C=C/c2cc(O)cc(O)c2)cc1
[8]
  outcome: inactive
[9]
  outcome: inactive
[16]
  outcome: inactive
[10]
  outcome: inactive
[11]
  outcome: inactive
[12]
  outcome: inactive
[13]
  outcome: inactive
[17]
  Potency: 50.1 µM (active)
[18]
  Potency: 26.7 µM (active)

## O=C(OCc1ccccc1)c1ccc(O)cc1
[8]
  outcome: inactive
[9]
  outcome: inactive
[10]
  outcome: inactive
[15]
  outcome: inactive
[11]
  outcome: inactive
[12]
  outcome: inactive
[13]
  outcome: inactive
[3]
  outcome: inactive

## CCN(CC)CCOCCOC(=O)C(CC)(CC)c1ccccc1
[1]
  Potency: inactive
[2]
  Potency: inactive

## CC(C)(C)CC(C)(C)c1cc(Cc2cc(C(C)(C)CC(C)(C)C)cc(-n3nc4ccccc4n3)c2O)c(O)c(-n2nc3ccccc3n2)c1
Furin (Homo sapiens)
  outcome: inactive
[14]
  Potency: inactive
[7]
  Potency: inactive

Source: PubChem BioAssay (NCATS)
